Measurements taken from PubChem BioAssay AID1159580 (chemical genetic matrix, 2015).
In all, about 5,500 compounds went through this assay and about 2,000 (36%) were called active. Roughly 18% stayed inconclusive and do not appear here. Cut-off read from the data, not from the text of the source: active = normalized growth mostly below about 0.91 (no sharp cut-off); inconclusive = no clear call, values can overlap the other calls; inactive = mostly above about 0.92. The list shows a part of the results.

Test: chemical genetic growth profiling, strain panel (AID 1159580);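 note: tested at 20 µM; growth read once vehicle control cultures reached saturation at 30 °C; 1 = growth at the plate median or of vehicle wells; lower values mean less growth of the strain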
Settings: S. cerevisiae deletion strains, growth OD

Measured: normalized growth

CCC(C)[C@H]1O[C@]2(CC[C@@H]1C)C[C@@H]1C[C@@H](C/C=C(\C)[C@@H](OC3C[C@H](OC)C(O[C@H]4C[C@H](OC)[C@@H](O)[C@H](C)O4)[C@H](C)O3)[C@@H](C)/C=C/C=C3\CO[C@@H]4[C@H](O)C(C)=C[C@@H](C(=O)O1)[C@]34O)O2 (stereo partly drawn)
inactive: locus YHR030C, strain SLT2, active compounds read low 0.995 | locus YHR079C, strain IRE1, active compounds read low 0.992 | locus YJL095W, strain BCK1, active compounds read low 0.964 | locus YJR066W, strain TOR1, active compounds read low 0.941 | locus YLR113W, strain HOG1, active compounds read low 0.993 | locus YNL183C, strain NPR1, active compounds read low 0.948 | locus YOR231W, strain MKK1, active compounds read low 1 | locus YPL256C, strain CLN2, active compounds read low 0.94
